Experiments:
[1] = molecular target: Mitogen-activated protein kinase 3 (Homo sapiens) (UniProt P27361); conditions: at 1 µM;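 further: values are mean percent inhibition of MAPK3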
[2] = molecular target: SRSF protein kinase 3 (Homo sapiens) (UniProt Q9UPE1); conditions: at 0.1 µM
[3] = molecular target: SRSF protein kinase 3 (Homo sapiens) (UniProt Q9UPE1); conditions: at 1 µM
[4] = molecular target: Mitogen-activated protein kinase 14 (Homo sapiens) (UniProt Q16539); conditions: at 0.1 µM
[5] = molecular target: Mitogen-activated protein kinase 14 (Homo sapiens) (UniProt Q16539); conditions: at 1 µM
[6] = molecular target: Mitogen-activated protein kinase 11 (Homo sapiens) (UniProt Q15759); conditions: at 0.1 µM
Chain of Mitogen-activated protein kinase 11 (Homo sapiens) (Q15759 whole entry): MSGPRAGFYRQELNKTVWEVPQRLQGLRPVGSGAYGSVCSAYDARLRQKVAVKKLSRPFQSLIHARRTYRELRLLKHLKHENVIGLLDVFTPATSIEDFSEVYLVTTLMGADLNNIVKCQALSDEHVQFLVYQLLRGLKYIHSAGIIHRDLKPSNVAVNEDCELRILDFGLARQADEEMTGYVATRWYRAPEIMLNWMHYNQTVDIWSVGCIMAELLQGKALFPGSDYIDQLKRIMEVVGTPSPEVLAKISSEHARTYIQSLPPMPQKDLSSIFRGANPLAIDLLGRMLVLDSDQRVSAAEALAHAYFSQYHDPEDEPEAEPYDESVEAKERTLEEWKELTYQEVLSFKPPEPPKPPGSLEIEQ

[7] = molecular target: Mitogen-activated protein kinase 11 (Homo sapiens) (UniProt Q15759); conditions: at 1 µM
[8] = molecular target: T1, Mitogen-activated protein kinase 13 (Homo sapiens) (UniProt O15264); conditions: at 0.1 µM
T1 sequence (whole entry): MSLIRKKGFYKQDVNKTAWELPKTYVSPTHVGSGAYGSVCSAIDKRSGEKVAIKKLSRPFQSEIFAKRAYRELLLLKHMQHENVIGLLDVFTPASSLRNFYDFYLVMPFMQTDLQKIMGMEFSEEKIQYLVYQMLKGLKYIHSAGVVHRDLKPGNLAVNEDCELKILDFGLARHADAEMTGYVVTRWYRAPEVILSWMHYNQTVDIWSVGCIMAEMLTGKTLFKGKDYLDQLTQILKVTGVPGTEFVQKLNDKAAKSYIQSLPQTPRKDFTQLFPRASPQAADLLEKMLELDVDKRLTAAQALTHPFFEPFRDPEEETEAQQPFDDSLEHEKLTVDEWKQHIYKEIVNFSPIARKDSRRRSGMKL

[9] = molecular target: T1, Mitogen-activated protein kinase 13 (Homo sapiens); conditions: at 1 µM
[10] = molecular target: T2, Mitogen-activated protein kinase 12 (Homo sapiens) (UniProt P53778); conditions: at 0.1 µM
T2 sequence (whole entry): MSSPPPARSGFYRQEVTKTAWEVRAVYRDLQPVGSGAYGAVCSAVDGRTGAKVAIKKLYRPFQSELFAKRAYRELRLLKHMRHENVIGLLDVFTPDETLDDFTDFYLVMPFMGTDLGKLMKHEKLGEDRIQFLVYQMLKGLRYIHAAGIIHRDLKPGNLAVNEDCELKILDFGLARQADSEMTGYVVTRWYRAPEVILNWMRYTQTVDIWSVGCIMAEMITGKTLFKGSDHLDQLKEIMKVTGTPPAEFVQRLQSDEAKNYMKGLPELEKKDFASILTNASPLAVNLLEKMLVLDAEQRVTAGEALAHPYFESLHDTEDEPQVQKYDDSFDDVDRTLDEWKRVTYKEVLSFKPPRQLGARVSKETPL

[11] = molecular target: T2, Mitogen-activated protein kinase 12 (Homo sapiens); conditions: at 1 µM
[12] = molecular target: SRSF protein kinase 1 (Homo sapiens) (UniProt Q96SB4); conditions: at 0.1 µM
Chain of SRSF protein kinase 1 (Homo sapiens) (Q96SB4 whole entry, canonical isoform): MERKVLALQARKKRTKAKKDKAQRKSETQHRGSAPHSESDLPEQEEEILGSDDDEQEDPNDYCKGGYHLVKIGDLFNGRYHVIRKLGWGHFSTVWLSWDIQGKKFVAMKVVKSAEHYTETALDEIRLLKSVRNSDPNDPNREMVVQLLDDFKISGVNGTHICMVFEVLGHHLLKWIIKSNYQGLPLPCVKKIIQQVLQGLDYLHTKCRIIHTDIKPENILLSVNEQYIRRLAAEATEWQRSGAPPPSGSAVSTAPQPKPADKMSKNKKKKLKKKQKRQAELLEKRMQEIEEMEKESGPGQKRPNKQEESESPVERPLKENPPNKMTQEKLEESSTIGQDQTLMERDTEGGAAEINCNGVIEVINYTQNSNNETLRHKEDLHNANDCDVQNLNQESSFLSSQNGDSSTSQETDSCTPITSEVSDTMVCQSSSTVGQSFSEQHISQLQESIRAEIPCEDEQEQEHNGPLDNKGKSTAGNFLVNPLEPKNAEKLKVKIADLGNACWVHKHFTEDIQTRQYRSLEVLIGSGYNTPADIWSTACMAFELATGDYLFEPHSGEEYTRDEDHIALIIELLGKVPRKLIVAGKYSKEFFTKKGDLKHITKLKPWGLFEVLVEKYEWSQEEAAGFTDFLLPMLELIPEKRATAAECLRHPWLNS

[13] = molecular target: SRSF protein kinase 1 (Homo sapiens) (UniProt Q96SB4); conditions: at 1 µM
[14] = molecular target: Phosphatidylinositol 4,5-bisphosphate 3-kinase catalytic subunit alpha isoform (Homo sapiens) (UniProt P42336); conditions: at 0.1 µM
Chain of Phosphatidylinositol 4,5-bisphosphate 3-kinase catalytic subunit alpha isoform (Homo sapiens) (P42336 whole entry, canonical isoform): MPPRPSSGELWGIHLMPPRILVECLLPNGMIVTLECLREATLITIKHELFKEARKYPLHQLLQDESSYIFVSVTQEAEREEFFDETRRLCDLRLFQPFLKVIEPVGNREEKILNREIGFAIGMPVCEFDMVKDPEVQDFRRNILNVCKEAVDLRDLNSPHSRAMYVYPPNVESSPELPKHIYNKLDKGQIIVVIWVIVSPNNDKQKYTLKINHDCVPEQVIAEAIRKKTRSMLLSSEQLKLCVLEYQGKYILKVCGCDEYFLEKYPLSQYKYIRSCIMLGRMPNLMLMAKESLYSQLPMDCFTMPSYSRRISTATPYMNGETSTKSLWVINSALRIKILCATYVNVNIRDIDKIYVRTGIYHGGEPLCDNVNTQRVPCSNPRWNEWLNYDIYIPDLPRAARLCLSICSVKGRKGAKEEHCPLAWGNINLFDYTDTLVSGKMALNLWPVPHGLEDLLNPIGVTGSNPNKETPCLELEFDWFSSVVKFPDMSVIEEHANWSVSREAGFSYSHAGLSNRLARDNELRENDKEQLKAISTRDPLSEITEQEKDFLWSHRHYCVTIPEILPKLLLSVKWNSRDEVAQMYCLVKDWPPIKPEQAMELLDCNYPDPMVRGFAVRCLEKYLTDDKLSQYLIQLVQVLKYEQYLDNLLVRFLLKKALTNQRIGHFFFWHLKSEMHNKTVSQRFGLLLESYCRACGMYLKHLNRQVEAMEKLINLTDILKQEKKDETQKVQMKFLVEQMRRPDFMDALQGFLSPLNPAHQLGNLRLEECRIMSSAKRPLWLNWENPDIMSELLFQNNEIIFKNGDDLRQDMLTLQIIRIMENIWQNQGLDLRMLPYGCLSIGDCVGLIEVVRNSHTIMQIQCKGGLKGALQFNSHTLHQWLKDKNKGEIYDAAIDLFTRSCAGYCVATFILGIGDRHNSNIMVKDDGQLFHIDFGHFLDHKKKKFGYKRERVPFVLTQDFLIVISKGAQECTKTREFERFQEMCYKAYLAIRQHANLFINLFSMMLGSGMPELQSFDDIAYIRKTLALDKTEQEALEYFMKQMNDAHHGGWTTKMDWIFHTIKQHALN

[15] = molecular target: Phosphatidylinositol 4,5-bisphosphate 3-kinase catalytic subunit alpha isoform (Homo sapiens) (UniProt P42336); conditions: at 1 µM
[16] = molecular target: Phosphatidylinositol 4-kinase beta (Homo sapiens) (UniProt Q9UBF8); conditions: at 0.1 µM
Chain of Phosphatidylinositol 4-kinase beta (Homo sapiens) (Q9UBF8 2-816 limits assumed): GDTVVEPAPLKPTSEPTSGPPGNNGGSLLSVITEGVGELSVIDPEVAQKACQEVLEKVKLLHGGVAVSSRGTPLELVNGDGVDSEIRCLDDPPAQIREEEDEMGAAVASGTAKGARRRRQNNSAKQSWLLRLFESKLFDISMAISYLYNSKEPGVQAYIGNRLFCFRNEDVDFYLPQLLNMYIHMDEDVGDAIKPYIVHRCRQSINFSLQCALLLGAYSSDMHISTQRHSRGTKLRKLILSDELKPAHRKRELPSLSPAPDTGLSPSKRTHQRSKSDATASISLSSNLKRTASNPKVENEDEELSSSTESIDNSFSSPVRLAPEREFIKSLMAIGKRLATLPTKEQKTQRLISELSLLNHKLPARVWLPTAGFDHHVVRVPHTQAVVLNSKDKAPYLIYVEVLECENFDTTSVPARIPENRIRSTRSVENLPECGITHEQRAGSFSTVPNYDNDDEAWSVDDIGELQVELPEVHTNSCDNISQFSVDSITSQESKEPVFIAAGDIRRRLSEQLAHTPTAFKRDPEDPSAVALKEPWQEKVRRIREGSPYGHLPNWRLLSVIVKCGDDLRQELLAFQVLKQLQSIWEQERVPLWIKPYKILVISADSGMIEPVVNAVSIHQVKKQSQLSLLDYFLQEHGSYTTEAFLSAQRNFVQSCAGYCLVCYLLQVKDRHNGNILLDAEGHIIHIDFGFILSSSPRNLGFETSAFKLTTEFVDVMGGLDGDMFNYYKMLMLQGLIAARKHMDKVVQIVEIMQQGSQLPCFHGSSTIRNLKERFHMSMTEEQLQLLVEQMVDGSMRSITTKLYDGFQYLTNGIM

[17] = molecular target: Phosphatidylinositol 4-kinase beta (Homo sapiens) (UniProt Q9UBF8); conditions: at 1 µM
[18] = molecular target: Sphingosine kinase 1 (Homo sapiens) (UniProt Q9NYA1); conditions: at 0.1 µM;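 further: mean percent inhibition of SPHK1 activity, measured within the GSK PKIS screening panel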
Chain of Sphingosine kinase 1 (Homo sapiens) (Q9NYA1 whole entry, canonical isoform): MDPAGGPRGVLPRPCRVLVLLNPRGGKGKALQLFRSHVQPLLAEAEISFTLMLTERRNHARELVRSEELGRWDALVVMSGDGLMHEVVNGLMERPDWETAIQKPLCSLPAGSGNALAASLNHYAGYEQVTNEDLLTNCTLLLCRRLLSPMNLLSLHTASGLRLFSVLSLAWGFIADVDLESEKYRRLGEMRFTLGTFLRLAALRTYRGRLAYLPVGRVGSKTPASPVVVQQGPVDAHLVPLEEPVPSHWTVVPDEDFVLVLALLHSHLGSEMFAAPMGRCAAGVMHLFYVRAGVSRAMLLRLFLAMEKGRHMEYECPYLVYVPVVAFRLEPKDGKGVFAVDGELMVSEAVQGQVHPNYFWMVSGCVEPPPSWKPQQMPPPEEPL

[19] = molecular target: T3, Phosphatidylinositol 4,5-bisphosphate 3-kinase catalytic subunit delta isoform (Homo sapiens) (UniProt O00329); conditions: at 0.1 µM
T3 sequence (whole entry): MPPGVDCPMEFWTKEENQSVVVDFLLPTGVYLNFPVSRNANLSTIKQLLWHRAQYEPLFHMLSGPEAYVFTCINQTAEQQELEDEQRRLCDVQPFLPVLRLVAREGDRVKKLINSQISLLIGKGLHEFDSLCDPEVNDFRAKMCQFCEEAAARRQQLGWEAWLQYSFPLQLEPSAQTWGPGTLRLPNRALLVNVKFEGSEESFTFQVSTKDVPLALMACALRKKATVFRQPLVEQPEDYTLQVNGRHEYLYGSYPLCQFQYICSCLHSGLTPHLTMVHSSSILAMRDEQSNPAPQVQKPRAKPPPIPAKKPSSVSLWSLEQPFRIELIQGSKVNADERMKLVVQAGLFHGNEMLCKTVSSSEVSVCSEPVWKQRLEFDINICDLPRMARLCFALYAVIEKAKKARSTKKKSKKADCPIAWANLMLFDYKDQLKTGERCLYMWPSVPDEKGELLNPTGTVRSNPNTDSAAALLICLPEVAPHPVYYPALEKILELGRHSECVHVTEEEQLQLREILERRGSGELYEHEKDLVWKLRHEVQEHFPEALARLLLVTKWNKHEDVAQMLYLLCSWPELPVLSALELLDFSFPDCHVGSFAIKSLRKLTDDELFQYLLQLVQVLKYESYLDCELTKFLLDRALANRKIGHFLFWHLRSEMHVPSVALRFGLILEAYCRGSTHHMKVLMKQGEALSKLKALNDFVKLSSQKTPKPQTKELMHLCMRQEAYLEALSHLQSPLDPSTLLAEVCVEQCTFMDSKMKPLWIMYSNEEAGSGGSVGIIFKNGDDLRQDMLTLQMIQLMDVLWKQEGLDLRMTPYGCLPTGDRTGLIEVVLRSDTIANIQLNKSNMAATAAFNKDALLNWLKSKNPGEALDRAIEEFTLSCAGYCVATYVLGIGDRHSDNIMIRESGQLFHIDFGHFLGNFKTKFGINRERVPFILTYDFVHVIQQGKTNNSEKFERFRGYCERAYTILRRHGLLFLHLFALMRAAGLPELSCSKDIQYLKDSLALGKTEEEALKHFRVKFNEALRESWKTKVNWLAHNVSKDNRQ

[20] = molecular target: T3, Phosphatidylinositol 4,5-bisphosphate 3-kinase catalytic subunit delta isoform (Homo sapiens); conditions: at 1 µM

Chain of SRSF protein kinase 3 (Homo sapiens) (Q9UPE1 whole entry): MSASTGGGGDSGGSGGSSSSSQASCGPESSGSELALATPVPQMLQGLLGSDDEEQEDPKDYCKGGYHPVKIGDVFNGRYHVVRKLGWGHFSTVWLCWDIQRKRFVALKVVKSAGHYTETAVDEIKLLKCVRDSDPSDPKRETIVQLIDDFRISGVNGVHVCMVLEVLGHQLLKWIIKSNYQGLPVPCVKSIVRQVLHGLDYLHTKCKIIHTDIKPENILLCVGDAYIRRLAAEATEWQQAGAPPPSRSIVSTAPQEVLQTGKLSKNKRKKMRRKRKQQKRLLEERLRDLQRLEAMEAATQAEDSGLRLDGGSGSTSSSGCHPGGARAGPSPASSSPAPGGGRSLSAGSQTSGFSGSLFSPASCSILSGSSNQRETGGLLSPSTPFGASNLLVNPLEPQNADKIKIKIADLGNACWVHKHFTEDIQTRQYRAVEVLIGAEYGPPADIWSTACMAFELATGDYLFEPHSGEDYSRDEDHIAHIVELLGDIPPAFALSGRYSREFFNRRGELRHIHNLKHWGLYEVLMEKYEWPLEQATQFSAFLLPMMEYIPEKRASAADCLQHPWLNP
Chain of Mitogen-activated protein kinase 3 (Homo sapiens) (P27361 whole entry): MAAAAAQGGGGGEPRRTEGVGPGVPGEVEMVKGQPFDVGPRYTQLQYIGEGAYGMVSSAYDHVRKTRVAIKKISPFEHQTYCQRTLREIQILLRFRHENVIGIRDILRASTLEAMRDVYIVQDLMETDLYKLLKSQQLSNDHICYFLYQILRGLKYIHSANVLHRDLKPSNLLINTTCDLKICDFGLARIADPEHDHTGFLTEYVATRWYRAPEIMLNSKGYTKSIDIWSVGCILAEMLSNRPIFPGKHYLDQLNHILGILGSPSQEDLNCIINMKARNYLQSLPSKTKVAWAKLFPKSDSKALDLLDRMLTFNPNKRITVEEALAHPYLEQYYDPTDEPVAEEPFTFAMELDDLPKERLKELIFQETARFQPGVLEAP
Chain of Mitogen-activated protein kinase 14 (Homo sapiens) (Q16539 whole entry): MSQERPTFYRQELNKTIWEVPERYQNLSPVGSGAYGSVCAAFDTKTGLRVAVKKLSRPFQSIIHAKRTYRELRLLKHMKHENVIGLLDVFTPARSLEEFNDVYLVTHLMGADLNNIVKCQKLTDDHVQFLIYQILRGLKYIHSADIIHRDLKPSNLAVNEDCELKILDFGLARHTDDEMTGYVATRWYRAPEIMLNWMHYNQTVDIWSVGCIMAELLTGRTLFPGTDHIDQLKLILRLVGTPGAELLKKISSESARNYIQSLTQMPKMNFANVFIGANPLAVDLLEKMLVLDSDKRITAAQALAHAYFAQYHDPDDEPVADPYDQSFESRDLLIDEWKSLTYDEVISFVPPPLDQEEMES

Row | SMILES | inhibition [1] [%] | inhibition [2] [%] | inhibition [3] [%] | inhibition [4] [%] | inhibition [5] [%] | inhibition [6] [%] | inhibition [7] [%] | inhibition [8] [%] | inhibition [9] [%] | inhibition [10] [%] | inhibition [11] [%] | inhibition [12] [%] | inhibition [13] [%] | inhibition [14] [%] | inhibition [15] [%] | inhibition [16] [%] | inhibition [17] [%] | inhibition [18] [%] | inhibition [19] [%] | inhibition [20] [%]
1 | Nc1nc(-c2ccc3c(c2)C(=Cc2cc(Br)c(O)c(Br)c2)C(=O)N3)cs1 | 1.82 | -2.97 | -1.79 | 1.75 | -0.33 | -2.08 | 2.83 | -2.1 | -1.28 | -1.72 | -1.45 | 1.08 | 1.39 | 0.41 | 24.5 | 36.1 | 71.6 | 2.04 | – | –
2 | N#Cc1c(NC(=O)c2cccc3ccccc23)sc2c1CCCC2 | 0.11 | -0.61 | -2.89 | 2.97 | 5.23 | 0.78 | 4.42 | 2.16 | 3.76 | 2.38 | 2.56 | -2.33 | -3.29 | 1.58 | 4.62 | -2.84 | -0.74 | -0.7 | 2.32 | 4.96
3 | CN(C)c1cc2c(Nc3ccc4nc(Cc5ccccc5)[nH]c4c3)ncnc2cn1 | 4.66 | -0.28 | -1.52 | 6.65 | 9.66 | 1.34 | – | 1.99 | 5.16 | 5.41 | 2.45 | -1.74 | -1.6 | 7 | 8.83 | -2.6 | 5.38 | -1.38 | 7.22 | 8.91
4 | Cc1nn(C)c2cc(N(C)c3ccnc(Nc4cccc(S(N)(=O)=O)c4)n3)ccc12 | 0.11 | -3.4 | -1.66 | 4.32 | 19.7 | 3.77 | 25.1 | 1.54 | 4.16 | -0.41 | 2.2 | -1.51 | -1.14 | 6.6 | 30.8 | – | -0.74 | -0.2 | 10.5 | 53.8
5 | COc1cc(C=NNc2ncnc3c2cnn3-c2ccccc2)ccc1O | 1.84 | 2.22 | 4.19 | 4.51 | 10.7 | 3.59 | 9.09 | 3.08 | 7.17 | 1.85 | 5.79 | -0.73 | 0.63 | 6.59 | 15.9 | -0.81 | -0.12 | -0.86 | 8.17 | 18
6 | Cn1cc(C=C2C(=O)Nc3cccnc32)c2ccccc21 | 2.73 | -0.25 | -0.47 | 3.62 | 7.85 | 3.65 | 5.58 | -0.63 | 2.23 | 2.25 | 2.65 | -3.21 | -4.48 | 2.82 | 7.17 | 0.42 | 4.05 | -3.04 | 1.38 | 3.54
7 | COc1cc2ncn(-c3cc(O[C@@H](C)c4ccccc4Cl)c(C(N)=O)s3)c2cc1OC | 3.07 | -3.53 | -0.07 | 6.72 | 7.39 | 3.1 | 2.35 | 4.76 | 3.82 | 3.18 | 3.72 | -2.61 | -2.08 | 4.55 | 11.5 | 3.29 | -6.07 | 1.31 | 2.44 | 10.6
8 | CCCN1CCC(Oc2cc(Nc3nc(Nc4cccc(F)c4C(N)=O)c4cc[nH]c4n3)c(OC)cc2Cl)CC1 | 2.9 | 0.09 | 3.91 | 0.2 | 3.85 | 0.2 | 0.06 | 0.04 | -0.16 | -0.75 | 0.42 | -0.3 | -0.85 | -1.23 | -1.07 | 3.96 | -2.71 | 0.48 | -0.45 | 0.08
9 | COc1cc2ncn(-c3cc(OCc4ccccc4C(F)(F)F)c(C(N)=O)s3)c2cc1OC | 3.77 | -2.16 | 5.51 | 9.41 | 9.56 | 3.98 | 7.82 | 5.41 | 5.14 | 4.2 | 6.13 | -1.32 | 0.47 | 4.61 | 18.7 | -3.15 | 1.79 | 1.28 | 2.08 | 15.9
10 | COc1cccc(-n2ncc3c(N/N=C/c4cccc(F)c4)ncnc32)c1 | 0.85 | -2.57 | -3.83 | -0.34 | 5.39 | 3.19 | 0 | 2.14 | 6.21 | 4.04 | 2.67 | -1.75 | -2.37 | 2.47 | 4.79 | 2.02 | -7.13 | -0.37 | 2.15 | 5.82
11 | CCn1c(-c2nonc2N)nc2c(C#CC(C)(C)O)nc(CN3CCCC3)cc21 | 0.84 | -1.03 | -0.96 | 0.68 | -0.47 | -2.47 | 0.28 | 0.31 | -1.59 | 1.31 | 0.15 | -2.3 | -2.96 | -2.21 | -0.12 | -0.02 | -2.03 | 0.49 | 0.87 | 3.83
12 | CCn1c(-c2nonc2N)nc2cncc(C(=O)N3CCNCC3)c21 | 7.02 | 0.64 | -1.54 | 14.5 | 20.5 | 5.86 | 5.3 | 6.15 | 7.35 | 3.73 | 5.97 | -1.32 | -1.85 | 5.78 | 5.67 | -4.56 | – | -1.49 | 1.16 | 2.58
13 | COc1ccc(COc2ccc(Cc3cnc(N)nc3N)cc2OC)cc1 | 0.29 | 2.01 | 0.79 | 0.58 | 4.45 | 2.44 | 1 | – | 0.37 | -1.2 | 1.41 | -0.52 | -2.52 | 0.14 | 1.07 | 2.15 | -1.98 | -3.33 | -0.96 | 0.68
14 | NS(=O)(=O)c1ccc(N/N=C2\C(=O)Nc3ccc(C(=O)NCCc4c[nH]cn4)cc32)cc1 | 7.89 | 1.31 | -0.05 | 5.71 | 8.13 | 3.37 | 6.34 | -1.15 | 4.35 | 4.17 | 2.64 | -1.35 | -0.63 | 2.2 | 4.76 | -6.38 | -1.44 | -1.35 | 1.71 | 2.03
